PubChem BioAssay (NCI)
This is part of a sample that, as a whole, favours compounds with a hit. Of some 83,000 tested, about 20% had one in any assay.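 Activity criterion: percent growth below 10, measured after cells in 96-well plates were exposed to a single compound concentration for 48 hours.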 Activity calls are given as the source filed them.

Tests used:
Assay in all cases: NCI-60 one-dose screen, 48 h (100 = growth as untreated, 0 = no growth, -100 = all killed)
Conditions in all cases: 10 µM unless noted
[1] = test system: HCT-15 colon
[2] = test system: HT29 colon
[3] = test system: SNB-75 CNS
[4] = test system: SNB-19 CNS
[5] = test system: U251 CNS
[6] = test system: PC-3 prostate
[7] = test system: SK-MEL-5 melanoma
[8] = test system: UACC-62 melanoma
[9] = test system: LOX IMVI melanoma
[10] = test system: SK-MEL-28 melanoma
[11] = test system: SK-MEL-2 melanoma
[12] = test system: EKVX NSCLC
[13] = test system: SN12C renal
[14] = test system: UO-31 renal
[15] = test system: TK-10 renal
[16] = test system: ACHN renal
[17] = test system: CAKI-1 renal
[18] = test system: A498 renal
[19] = test system: CCRF-CEM leukemia
[20] = test system: MOLT-4 leukemia

Measured: growth

C#Cc1cccc(NC(=O)Nc2ccccc2NC(=O)CCl)c1
active: [1] -19.8% [8.25 µM] | [2] -15.5% [8.25 µM] | [3] -83.9% [8.25 µM] | [5] -85.2% [8.25 µM] | [6] -29% [8.25 µM] | [7] -94.8% [8.25 µM] | [8] -94.1% [8.25 µM] | [9] -94.4% [8.25 µM] | [10] -10.4% [8.25 µM] | [11] -56% [8.25 µM] | [13] -68.6% [8.25 µM] | [14] -97.7% [8.25 µM] | [15] -27.8% [8.25 µM] | [16] -84.1% [8.25 µM] | [17] -85.2% [8.25 µM] | [18] -93.4% [8.25 µM]
inactive: [4] 19.7% [8.25 µM] | [12] 71.9% [8.25 µM] | [19] 22.2% [8.25 µM] | [20] 24.5% [8.25 µM]

N#Cc1c(-c2ccc(Cl)cc2)nc2c(c(-c3ccccc3)nn2-c2ccccc2)c1-c1ccc(O)cc1
active: [13] -18.4%
inactive: [1] 27.2% | [2] 91.8% | [3] 42.6% | [4] 65% | [5] 34% | [6] 12% | [7] 56.3% | [8] 53.6% | [9] 26.5% | [10] 56.4% | [11] 74.5% | [12] 67.8% | [14] 30.5% | [15] 17.2% | [16] 56% | [17] 40.2% | [18] 79.3% | [19] 27% | [20] 24.3%

Cc1ccccc1C(=O)NN
inactive: [1] 106% | [2] 98.9% | [3] 91.1% | [4] 105% | [5] 104% | [6] 92.8% | [7] 119% | [8] 101% | [9] 109% | [10] 115% | [11] 99.9% | [12] 108% | [13] 108% | [14] 70.7% | [15] 105% | [16] 106% | [17] 98.3% | [18] 117% | [19] 100% | [20] 92.3%

C/C(=N/NC(N)=S)c1sc(Nc2cccc(Cl)c2)nc1C
inactive: [1] 57.8% | [2] 79% | [3] 120% | [4] 87.9% | [5] 89.8% | [6] 74.8% | [7] 87.1% | [8] 92.9% | [9] 63.6% | [10] 94.8% | [11] 86.6% | [12] 74.1% | [13] 76.1% | [14] 35.7% | [15] 86.7% | [16] 80.5% | [17] 63.8% | [18] 81.4% | [19] 82.4% | [20] 50%

Cc1ccc(C(=O)N/N=C/c2cccc(Oc3ccccc3)c2)cn1
inactive: [1] 38.5% | [2] 20% | [3] 65.7% | [4] 65.6% | [5] 58.9% | [6] 76.7% | [7] 47.4% | [8] 38.3% | [9] 63.9% | [10] 63.7% | [11] 44.5% | [12] 77.4% | [13] 68.6% | [14] 13.9% | [15] 83.3% | [16] 85.9% | [17] 22.9% | [18] 57.6% | [19] 82.3% | [20] 40%

COc1ccc(C2CC(c3ccc(Nc4ccnc5cc(Cl)ccc45)cc3)=NN2C=O)cc1 (stereo not given)
inactive: [1] 23.6% | [2] 33.2% | [3] 77.1% | [4] 81.5% | [5] 63.4% | [6] 72.3% | [7] 41.2% | [8] 54.5% | [9] 20% | [10] 74.9% | [11] 92.5% | [12] 68.2% | [13] 64.4% | [14] 43.2% | [15] 91.2% | [16] 48.5% | [17] 59.2% | [18] 101% | [19] 14% | [20] 25.8%

O=c1[nH]c2c(ccc3cnccc32)c2c1CCC2
active: [1] 1.99% | [2] 7.54% | [3] -33.4% | [4] 3.98% | [5] 5.85% | [6] 0.402% | [7] -48.5% | [8] -81.3% | [9] 0.937% | [10] -52.7% | [11] -15.9% | [12] -13.5% | [13] 7.16% | [14] -11.5% | [15] -5.65% | [16] 6.67% | [17] -19.9% | [18] -51.5% | [19] -22.3%
inactive: [20] 15.9%

O=C(Nc1nc2ccc(F)cc2s1)c1cccnc1Nc1ccc(Cl)cc1Cl
inactive: [1] 16.9% | [3] 34.7% | [4] 20.2% | [5] 15.8% | [8] 20.1% | [9] 32.5% | [10] 37.8% | [11] 43.5% | [14] 28.5% | [15] 11.4% | [16] 27.5% | [20] 46%
active: [2] 7.92% | [6] 3.63% | [7] -2.74% | [12] 1.03% | [13] 9.61% | [17] -0.286% | [18] -4.34% | [19] -3.42%

COc1ccc2nc(NC(=O)c3cccnc3Nc3ccc(S(N)(=O)=O)cc3)sc2c1
inactive: [1] 94.2% | [2] 106% | [3] 74.6% | [4] 99.4% | [5] 97.4% | [6] 71.6% | [7] 89.4% | [8] 82.5% | [9] 100% | [10] 116% | [11] 103% | [12] 92% | [13] 110% | [14] 126% | [15] 99% | [16] 90% | [17] 76.1% | [18] 93.5% | [19] 59.3% | [20] 63.3%

O=CN1N=C(c2ccc(Nc3ccnc4cc(Cl)ccc34)cc2)CC1c1ccccc1 (stereo not given)
inactive: [1] 15.4% | [2] 11.6% | [3] 56.4% | [4] 52.8% | [5] 34.5% | [6] 42.4% | [8] 38.4% | [9] 13.7% | [10] 44.4% | [11] 32.6% | [12] 46.2% | [13] 53.8% | [14] 24.1% | [15] 59.7% | [16] 33.4% | [17] 38.2% | [18] 21.2% | [19] 15% | [20] 13.8%
active: [7] 1.49%

O=C(Nc1ccc(I)cc1F)c1cc(I)ccc1O
active: [1] 4.84% | [3] 1.71% | [6] 7.79% | [7] -95.8% | [8] -24.1% | [9] 8.01% | [10] 5.11% | [11] -19.3% | [12] 6.21% | [13] -10.4% | [14] -9.71% | [16] -5.98% | [17] 3.29% | [18] -49.1% | [20] -10%
inactive: [2] 78.7% | [4] 17.5% | [5] 16.1% | [15] 14.7% | [19] 15.3%

CNC(=O)c1[nH]cc(-c2ccccc2)c1-c1cc(OC)c2c(c1OC)OCO2
inactive: [1] 104% | [2] 91.5% | [3] 70.9% | [4] 90.6% | [5] 96% | [6] 98.3% | [7] 105% | [8] 90.8% | [9] 98.5% | [10] 108% | [11] 102% | [12] 98% | [13] 91.1% | [14] 83.8% | [15] 106% | [16] 95.8% | [17] 76.5% | [18] 95.4% | [19] 108% | [20] 101%

CCCCOc1nc2c(C)cccc2cc1-c1cc(-c2ccc(Cl)cc2)nc(-c2ccc(Cl)cc2)c1
inactive: [1] 103% | [2] 103% | [3] 106% | [4] 92.3% | [5] 100% | [6] 94.8% | [7] 103% | [8] 97.8% | [9] 98.3% | [10] 101% | [11] 102% | [12] 101% | [13] 96% | [14] 95.6% | [15] 108% | [16] 101% | [17] 93.9% | [18] 90.4% | [19] 103% | [20] 103%

COc1nc2ccccc2cc1-c1nc2c(cnn2-c2ccc(Br)cc2)c(=O)[nH]1
inactive: [1] 24% | [4] 21.5% | [5] 15.7% | [6] 13.6% | [8] 24.9% | [9] 31.7% | [10] 43.4% | [11] 24.3% | [12] 42.4% | [13] 33.2% | [14] 27.1% | [15] 40.6% | [16] 35.4% | [17] 29.4% | [19] 13.7% | [20] 47.7%
active: [2] 8.03% | [3] -12.9% | [7] 5.23% | [18] 8.46%
